Rows were chosen to be rich in hits. Some 28% of all compounds tested hit in one or more screens of this group.
CYP2C19 act – activators of human cytochrome P450 2C19; P33261; recombinant CYP2C19, luciferin-H EGE luminescence; hits give high values; 0 = fully inhibited enzyme, 1 = untreated enzyme; activation factor at 5 µM; 96,000 tested, under 10 active; AID 1025;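 active = activation factor of at least 2 at 5 µM in the primary screen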
D1 allo mod – allosterically modulates the human D1 dopamine receptor. P21728. HEK293 D1, CRE-luciferase, dopamine EC30 potentiation; actives deviate in either direction. AID 641. B-score at 10 µM. hit rate 5.9% among 58,000;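 active = luminescence count or its row- and column-corrected plate score outside the 99.7% band of the plate's sample wells, on either side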
hDAT+cocaine – human DAT dopamine uptake with cocaine, either direction; LLC-PK1 hDAT cells, [14C]-dopamine uptake with cocaine IC80; actives deviate in either direction; B-score at 10 µM; hit rate 1.3% among 110,000; AID 449768;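 active = Z score or B-score, a plate-position-corrected score, falls beyond the plate's 99.7% confidence bounds, in either direction; inactive = both scores lie inside the 99.7% bounds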
CYP2C9 inh – inhibitors of human CYP2C9; P11712; CYP2C9 Supersomes, luciferin-H conversion, luminescence; inhibition, % at 5 µM; hit rate 20% among 96,000; AID 777;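 active = blocking of liver enzyme CYP2C9 beyond about 50% at 5 µM, limit read from the data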
Target sequence (P11712 whole entry, looked up): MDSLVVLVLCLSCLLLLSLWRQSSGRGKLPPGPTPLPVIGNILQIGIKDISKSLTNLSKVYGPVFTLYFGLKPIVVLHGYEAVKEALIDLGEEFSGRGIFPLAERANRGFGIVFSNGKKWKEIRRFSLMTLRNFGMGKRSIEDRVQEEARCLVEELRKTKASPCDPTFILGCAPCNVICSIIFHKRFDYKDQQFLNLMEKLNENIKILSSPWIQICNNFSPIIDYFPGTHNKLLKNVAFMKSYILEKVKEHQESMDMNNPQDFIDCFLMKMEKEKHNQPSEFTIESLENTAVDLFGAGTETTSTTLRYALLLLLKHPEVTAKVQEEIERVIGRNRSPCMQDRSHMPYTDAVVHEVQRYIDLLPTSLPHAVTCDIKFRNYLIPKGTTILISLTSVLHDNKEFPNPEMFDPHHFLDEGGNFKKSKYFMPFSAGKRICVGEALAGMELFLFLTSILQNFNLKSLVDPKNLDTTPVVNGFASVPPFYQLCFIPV
CYP2C9 activ – activators of human CYP2C9; P11712; recombinant CYP2C9, luciferin-H conversion, luminescence; hits give high values; factor 1 = untreated enzyme, 0 = blocked; activation factor at 5 µM; hit rate 1.4% among 96,000; AID 1024;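 active = activation factor of 2 or more for CYP2C9 at a 5 µM dose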
CYP2C19 inh – inhibitors of human CYP2C19; P33261; CYP2C19 Supersomes, luciferin-H EGE luminescence, 30 min; inhibition, % at 5 µM; hit rate 21% among 96,000;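 active = CYP2C19 inhibition above a set limit at 5 µM in the primary screen, cut at about 50% in these data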
Each line names hits and unclear results; the compound was inactive in the other large screens.

CCOC(=O)Cn1nnnc1CN(Cc1ccccc1)Cc1cc2cc(CC)ccc2[nH]c1=O	CYP2C9 inh 62
CC1CCOC2(O1)C(=O)N(CN1CCN(c3cccc(Cl)c3)CC1)c1ccccc12 (stereo unspecified)	none (no result: D1 allo mod)
CC(OC1=CC(=O)CCC1)C(=O)c1ccccc1 (stereo unspecified)	none
CN(CCCC(=O)NCc1ccco1)S(=O)(=O)c1ccccc1	none
Cn1c(Cl)c(/C=N/OC(=O)c2ccccc2Cl)c2ccccc21	none (no result: D1 allo mod)
COc1ccccc1N1C(=O)CC(Sc2ncccc2C(=O)O)C1=O (stereo unspecified)	none (no result: CYP2C19 act, CYP2C9 inh, CYP2C9 activ, CYP2C19 inh)
c1ccc(Cn2c(-c3cncs3)nc3ccccc32)cc1	CYP2C9 inh 94.2, CYP2C19 inh 72.7 (no result: D1 allo mod)
Fc1cccc(Nc2nc3ccccc3n3nnnc23)c1	none (no result: D1 allo mod)
O=C(NCc1ccc(F)cc1)c1cc2sccc2n1Cc1ccc(F)cc1	none (no result: CYP2C19 act, D1 allo mod, CYP2C9 inh, CYP2C9 activ, CYP2C19 inh)
O=C(Cn1c(-c2cncs2)nc2ccccc21)NCCc1ccccc1	CYP2C9 inh 52.9, CYP2C19 inh 90.9
Cc1ccccc1OCCN1C(=O)NC2(CCCc3ccccc32)C1=O (stereo unspecified)	none (no result: D1 allo mod)
Cc1c(C(=O)OCCOc2ccccc2)[nH]c2c1C(=O)CCC2	D1 allo mod -3.8, CYP2C9 inh 91, CYP2C19 inh 91
O=C(CCc1nc(-c2ccccc2F)no1)NC1CCCCC1	none
COCCCNC(=O)c1ccc(N2CCCC2)c(NS(=O)(=O)c2ccc(C)cc2)c1	none
COc1ccc(S(=O)(=O)N(C)CC(=O)NCc2cccnc2)cc1Cl	CYP2C19 inh 53.9 (no result: D1 allo mod)
O=C(NC1CCCCC1)c1nc2c(nnn2Cc2ccccc2Cl)c(=O)[nH]1	none (no result: CYP2C19 act, CYP2C9 inh, CYP2C9 activ, CYP2C19 inh)
COc1cc(/C=N/n2cnnc2)ccc1OCc1ccccc1	CYP2C9 inh 67.7, CYP2C19 inh 69.8 (no result: D1 allo mod)
O=C(CSc1ncccn1)NCc1ccccc1Cl	CYP2C19 inh 74.9
CCCCC(=O)NCCc1ccc(OC)cc1	CYP2C19 inh 57 (no result: D1 allo mod)
CCOC(=O)Cc1csc(SCC(=O)Nc2sc3c(c2C(N)=O)CCC3)n1	CYP2C9 inh 50.3
COCCOCC(O)CN1CCN(c2ccc(C)cc2)CC1 (stereo unspecified)	none
O=S(=O)(Nc1nc2ccccc2nc1NCc1ccco1)c1ccc(Cl)cc1	D1 allo mod -3.5, CYP2C9 inh 98, CYP2C19 inh 51
CCCC1=C(C(=O)OCC)C(c2ccc(O)cc2)n2ncnc2N1 (stereo unspecified)	CYP2C9 inh 93.3
CCn1c(=O)c(C(=O)CN2CCCc3ccccc32)c(N)n(Cc2ccccc2)c1=O	CYP2C9 inh 93, CYP2C19 inh 81
CCCCCCN(C(=O)CCCCCN1C(=O)NC(c2ccc(C3CCCCC3)cc2)C(C(=O)OCc2ccccc2)=C1C)C(C(=O)NCCCC)c1ccc(OCC(=O)OC)c(C(=O)OC)c1 (stereo unspecified)	none (no result: CYP2C19 act, D1 allo mod, CYP2C9 inh, CYP2C9 activ, CYP2C19 inh)
O=C(O)C1[C@H]2C(=O)N(C3CCCC3)C[C@]23C=C[C@H]1O3 (stereo partly specified)	none
COc1ccc(CNC(=O)C(=O)NCC2CCCO2)cc1 (stereo unspecified)	none (no result: D1 allo mod)
Cc1ccc(Cl)cc1N1CCN(C(=O)CCS(=O)(=O)c2cccc3nonc23)CC1	none (no result: CYP2C19 act, hDAT+cocaine, CYP2C9 inh, CYP2C9 activ, CYP2C19 inh)
CN(C)c1ccc(C(c2nnnn2C(C)(C)C)N2CCN(C(=O)c3ccco3)CC2)cc1 (stereo unspecified)	CYP2C19 inh 61
COC(=O)c1cccc(Oc2nc3c(c(=O)n(C)c(=O)n3C)n2C(C)C)c1	CYP2C9 inh 74.8
COc1cc(NS(=O)(=O)c2ccc(OC)c(C)c2C)c(OC)cc1Cl	CYP2C9 inh 99, CYP2C19 inh 99
Cn1c(-c2ccc(Br)o2)nc2ccccc21	CYP2C19 inh 75
Cc1cc2c(c(=O)n1Cc1ccc3c(c1)OCO3)C(c1cccnc1)C(C#N)=C(N)O2 (stereo unspecified)	CYP2C9 inh 51.7
CCN1C=C(C(=O)OC)C(c2cccc(C)c2)C(C(=O)OC)=C1	CYP2C9 inh 74.2, CYP2C19 inh 69.8
CC(C)C(=O)NC(Nc1cccc2cccnc12)C(Cl)(Cl)Cl (stereo unspecified)	CYP2C9 inh 63, CYP2C19 inh 59 (no result: D1 allo mod)
O=C(NCCCn1ccnc1)C(=O)NCc1ccc(Cl)cc1	none (no result: CYP2C19 act, D1 allo mod, CYP2C9 inh, CYP2C9 activ, CYP2C19 inh)
O=C(NCc1ccco1)c1cc(-c2ccccc2)on1	CYP2C9 activ 2.1

High-throughput results from PubChem BioAssay.
